Consider 67 compounds from the antibiotic and cytotoxicity screens of Wong et al. (2023).

About 3,300 (8.5%) of roughly 39,000 compounds were called active. This is one part of a sample in which actives are shown more often than they occur.

The assay has as its system HepG2. As to the kind of experiment: cytotoxicity call (relative viability < 0.9). To be noted: 10 µM.
As for `Cc1csc2sc(/C=N/Cc3cccs3)c(C)c12`, the cytotoxicity call was “active”.

In the case of `C[C@H]1CN([C@@H](C)CO)C(=O)Cc2cc(NS(=O)(=O)c3cccs3)ccc2O[C@H]1CN(C)S(=O)(=O)c1ccccc1`, the cytotoxicity call was “inactive”.

As to `COc1ccc(NC(=O)Nc2ccc3c(c2)CC(=O)N([C@@H](C)CO)C[C@H](C)[C@@H](CN(C)Cc2ccc(Oc4ccccc4)cc2)O3)cc1`, the cytotoxicity call is “inactive”.

In the case of `O=C(C[C@H]1C[C@H]2c3cc(NC(=O)Nc4ccc(C(F)(F)F)cc4)ccc3O[C@H]2[C@H](CO)O1)NCCc1ccccc1`, the cytotoxicity call was “inactive”.

With `CCC(=O)Nc1ccc(Cl)cc1`, the cytotoxicity call is “inactive”.

With `CO[C@@H]1CN(C)C(=O)c2ccc(NC(=O)Nc3ccccc3F)cc2OC[C@@H](C)N(Cc2ccccc2F)C[C@H]1C`, the cytotoxicity call was “inactive”.

On to `COc1ccc(C(=O)Nc2ccc(CN3C(=O)[C@@]4(O[C@@H](CC(=O)N(CCO)Cc5ccccc5)[C@H]([Si](C)(C)c5ccc(OC)cc5)[C@H]4C)c4ccccc43)cc2)cc1`, for which the cytotoxicity call was “inactive”.

Consider `COC(=O)c1ccc(C(=O)OC)nc1`, for which the cytotoxicity call was “active”.

In the case of `O=C(Nc1ccccc1)C1=C[C@H](c2ccc3c(c2)Cc2ccccc2-3)C[C@H](OCc2ccc(CO)cc2)O1`, the cytotoxicity call was “inactive”.

Take `C[C@H]1CCCCO[C@H](CN(C)Cc2ccc3c(c2)OCO3)[C@@H](C)CN([C@@H](C)CO)C(=O)c2cc(NS(=O)(=O)c3ccc(Cl)cc3)ccc2O1`: the cytotoxicity call is “inactive”.

`C[C@@H]1CN([C@H](C)CO)C(=O)c2cccc(NS(=O)(=O)c3cccs3)c2O[C@@H]1CN(C)Cc1ccc(-c2ccccc2)cc1`: the cytotoxicity call is “inactive”.

With `COCC#Cc1ccc2c(c1)O[C@H](CN(C)C(=O)C1CCCCC1)[C@@H](C)CN([C@@H](C)CO)S2(=O)=O`, the cytotoxicity call is “inactive”.

For `C[C@@H]1CN([C@@H](C)CO)C(=O)c2cccc(NC(=O)Nc3ccc(C(F)(F)F)cc3)c2O[C@H]1CN(C)C(=O)Nc1ccc(C(F)(F)F)cc1`, the cytotoxicity call is “inactive”.

On to `Cc1noc(C)c1S(=O)(=O)Nc1ccc2c(c1)CC(=O)N([C@H](C)CO)C[C@@H](C)[C@H](CN(C)Cc1ccc(Oc3ccccc3)cc1)O2`, for which the cytotoxicity call was “inactive”.

On to `NC[C@H](c1ccccc1Cl)N1CCOCC1`, for which the cytotoxicity call was “inactive”.

With `COc1ccc(S(=O)(=O)Nc2ccc3c(c2)C(=O)N([C@@H](C)CO)C[C@H](C)[C@H](CN(C)Cc2ccc4c(c2)OCO4)OCCCC[C@@H](C)O3)cc1`, the cytotoxicity call is “inactive”.

`CC(=O)N(C)C[C@@H]1Oc2cc(C#CCN(C)C)ccc2S(=O)(=O)N([C@@H](C)CO)C[C@H]1C`: the cytotoxicity call was “inactive”.

With `COc1cccc(S(=O)(=O)N(C)C[C@@H]2Oc3cc(C4=CCCC4)ccc3S(=O)(=O)N([C@H](C)CO)C[C@@H]2C)c1`, the cytotoxicity call is “inactive”.

Turning to `C[C@@H]1CN([C@H](C)CO)C(=O)CCCn2nncc2CO[C@@H]1CN(C)C(=O)Nc1ccc(N2CCN(C)CC2)cc1`, the cytotoxicity call was “inactive”.

`COc1ccc(S(=O)(=O)N2C[C@@H](O)COC[C@H]3O[C@H](CC(=O)N[C@H]4CCN(Cc5ccccc5)C4)CC[C@@H]32)cc1`: the cytotoxicity call was “inactive”.

On to `C[C@H](CO)N1C[C@H](C)[C@@H](CN(C)Cc2ccc(Oc3ccccc3)cc2)Oc2ccc(NC(=O)Nc3ccc(C(F)(F)F)cc3)cc2CC1=O`, for which the cytotoxicity call was “active”.

Consider `C[C@H](CO)N1C[C@H](C)[C@H](CN(C)S(=O)(=O)c2cn(C)cn2)OCCCC[C@H](C)Oc2ccc(NS(=O)(=O)c3ccccc3)cc2C1=O`, for which the cytotoxicity call was “inactive”.

For `O/N=C/c1ccccc1C(F)(F)F`, the cytotoxicity call was “active”.

For `C[C@H]1CN([C@@H](C)CO)C(=O)c2cc(C#Cc3ccc(F)cc3)cnc2O[C@H]1CN(C)CC1CCOCC1`, the cytotoxicity call is “inactive”.

In the case of `NS(=O)(=O)OC[C@H]1C[C@@H](Nc2ccnc3cc(-c4cccc(SC(F)(F)F)c4)nn23)[C@H](O)[C@@H]1O`, the cytotoxicity call is “active”.

`C[C@H](CO)N1C[C@H](C)[C@H](CN(C)S(C)(=O)=O)Oc2ccc(NC(=O)Nc3ccc(C(F)(F)F)cc3)cc2CC1=O`: the cytotoxicity call was “inactive”.

For the compound `CCN1CCN(C2=C(NS(=O)(=O)c3ccc(Br)s3)C(=O)c3ccccc3C2=O)CC1`, the cytotoxicity call was “active”.

For the compound `O=C(c1ccccc1F)N1c2ccccc2Sc2ccccc21`, the cytotoxicity call was “inactive”.

As for `CCOC(=O)N1CCN(C[C@@H](O)Cn2c(=O)c3c(ncn3C)n(C)c2=O)CC1`, the cytotoxicity call was “inactive”.

As to `COc1ccc(NC(=O)Nc2cccc3c2O[C@@H](CN(C)CC2CCCCC2)[C@H](C)CN([C@H](C)CO)C3=O)cc1`, the cytotoxicity call was “inactive”.

On to `C[C@H](CO)N1C[C@H](C)[C@H](CN(C)Cc2ccc(C(F)(F)F)cc2)Oc2ccc(NC(=O)CCC(F)(F)F)cc2CC1=O`, for which the cytotoxicity call is “inactive”.

Consider `CNCCCN1c2ccccc2CCc2ccccc21.Cl`, for which the cytotoxicity call was “active”.

On to `Cc1noc(C)c1NC(=O)Nc1ccc2c(c1)C(=O)N([C@@H](C)CO)C[C@@H](C)[C@H](CN(C)S(=O)(=O)c1ccccc1)OCCCC[C@@H](C)O2`, for which the cytotoxicity call was “inactive”.

`C[C@@H]1CN([C@@H](C)CO)C(=O)Cc2cc(NC(=O)Nc3cccc4ccccc34)ccc2O[C@H]1CN(C)S(=O)(=O)c1cccs1`: the cytotoxicity call was “inactive”.

Take `COCC#Cc1ccc2c(c1)O[C@H](CN(C)S(=O)(=O)c1cccc(OC)c1)[C@@H](C)CN([C@@H](C)CO)S2(=O)=O`: the cytotoxicity call is “inactive”.

For `CC(=O)N1[C@@H](CO)[C@H](c2ccccc2)C12CN(C(=O)CN1CCOCC1)C2`, the cytotoxicity call is “inactive”.

Take `C[C@H](CO)N1C[C@H](C)[C@@H](CN(C)Cc2ccc(-c3ccccc3)cc2)Oc2ccc(NC(=O)NC3CCCCC3)cc2C1=O`: the cytotoxicity call is “inactive”.

As to `COc1ccc(S(=O)(=O)N(C)C[C@@H]2Oc3cc(-c4ccccc4OC)ccc3S(=O)(=O)N([C@@H](C)CO)C[C@H]2C)cc1`, the cytotoxicity call was “inactive”.

For `C[C@@H]1CN([C@H](C)CO)C(=O)c2cc(N(C)C)ccc2O[C@@H](C)CCCCO[C@@H]1CN(C)S(C)(=O)=O`, the cytotoxicity call was “inactive”.

With `Cc1cc(=O)oc2c(O)c(O)ccc12`, the cytotoxicity call was “active”.

Consider `CC(NCCc1ccc(O)cc1)C(O)c1ccc(O)cc1.Cl` (stereo not given), for which the cytotoxicity call is “inactive”.

`C[C@@H]1CCCCO[C@@H](CN(C)Cc2ccc(C(F)(F)F)cc2)[C@H](C)CN([C@@H](C)CO)C(=O)c2cc(NC(=O)CCCN(C)C)ccc2O1`: the cytotoxicity call was “inactive”.

Take `NC[C@H]1CCCN(C(=O)Nc2ccc(Oc3ccccc3)cc2)C1`: the cytotoxicity call was “inactive”.

Take `Cc1noc(C)c1NC(=O)Nc1ccc2c(c1)CC(=O)N([C@H](C)CO)C[C@@H](C)[C@H](CN(C)Cc1ccc(C(=O)Nc3ccccc3N)cc1)O2`: the cytotoxicity call was “inactive”.

Consider `C[C@H]1CCCCO[C@@H](CN(C)C(=O)Nc2ccc(C(F)(F)F)cc2)[C@@H](C)CN([C@@H](C)CO)C(=O)c2cc(NC(=O)c3ccncc3)ccc2O1`, for which the cytotoxicity call is “inactive”.

For `COc1ccc(CN(C)C[C@H]2Oc3ccc(NC(=O)Nc4ccc(C(F)(F)F)cc4)cc3CC(=O)N([C@@H](C)CO)C[C@@H]2C)cc1`, the cytotoxicity call was “active”.

For `COCC(=O)N1C[C@H](C)[C@H](OC)CN(C)C(=O)c2cc(NC(=O)Nc3cccc(F)c3)ccc2OC[C@H]1C`, the cytotoxicity call is “inactive”.

With `Cc1ccc(CN)s1`, the cytotoxicity call is “inactive”.

`C[C@@H]1CCCCO[C@@H](CN(C)Cc2ccc(Cl)c(Cl)c2)[C@H](C)CN([C@H](C)CO)C(=O)c2cc(NC(=O)Nc3cccc4ccccc34)ccc2O1`: the cytotoxicity call is “inactive”.

As to `C[C@@H]1CN([C@@H](C)CO)C(=O)c2cccc(NC(=O)c3ccc(-c4nccs4)cc3)c2O[C@@H]1CN(C)Cc1ccc(C(=O)Nc2ccccc2N)cc1`, the cytotoxicity call was “active”.

Regarding `COc1ccccc1C#Cc1ccc2c(c1)O[C@H](CN(C)Cc1cccnc1)[C@H](C)CN([C@@H](C)CO)S2(=O)=O`, the cytotoxicity call is “inactive”.

Take `CC(C)NC(=O)Nc1ccc2c(c1)C(=O)N([C@H](C)CO)C[C@@H](C)[C@H](CN(C)Cc1ccccc1)OCCCC[C@@H](C)O2`: the cytotoxicity call was “inactive”.

Take `O=C1NCCc2c(O)cccc21`: the cytotoxicity call was “inactive”.

Consider `C=CCC[C@H](Cc1ccc(F)cc1)C(=O)O[C@@H](CNC(=O)[C@H](CC=C)CC(=O)N(CCO)Cc1ccccc1)c1ccccc1`, for which the cytotoxicity call is “inactive”.

On to `C[C@@H]1CN([C@H](C)CO)C(=O)c2cc(NS(=O)(=O)c3cccs3)ccc2O[C@@H]1CN(C)Cc1ccc(-c2ccccc2)cc1`, for which the cytotoxicity call was “active”.

Take `C[C@H]1CN([C@@H](C)CO)C(=O)Cc2cc(NC(=O)Nc3ccccc3)ccc2O[C@H]1CN(C)Cc1ccc(Oc2ccccc2)cc1`: the cytotoxicity call was “active”.

As to `COc1ccc(NC(=O)Nc2cccc3c2O[C@@H](CN(C)C(=O)Nc2cccc4ccccc24)[C@H](C)CN([C@@H](C)CO)C3=O)cc1`, the cytotoxicity call is “inactive”.

For `C[C@@H]1CN([C@H](C)CO)C(=O)c2cc(NS(=O)(=O)c3ccc(Cl)cc3)ccc2O[C@@H](C)CCCCO[C@@H]1CN(C)CC1CCCCC1`, the cytotoxicity call was “active”.

With `Cc1noc(C)c1S(=O)(=O)Nc1cccc2c1O[C@H](CN(C)Cc1ccc(C(=O)O)cc1)[C@H](C)CN([C@@H](C)CO)C2=O`, the cytotoxicity call was “inactive”.

On to `C[C@@H]1CCCCO[C@@H](CN(C)C(=O)Nc2ccccc2)[C@H](C)CN([C@@H](C)CO)C(=O)c2cc(NC(=O)Nc3ccccc3)ccc2O1`, for which the cytotoxicity call is “inactive”.

In the case of `CO[C@H]1CN(C)C(=O)c2cc(NS(=O)(=O)CC(F)(F)F)ccc2OC[C@H](C)N(C(=O)c2ccc3c(c2)OCO3)C[C@H]1C`, the cytotoxicity call was “inactive”.

Turning to `Cn1cnc(S(=O)(=O)N2C[C@@H](O)COC[C@H]3O[C@H](CC(=O)NCc4cc(F)cc(F)c4)CC[C@@H]32)c1`, the cytotoxicity call is “inactive”.

Turning to `COc1ccc(NC(C)=S)cc1C`, the cytotoxicity call is “inactive”.

On to `COc1ccc(S(=O)(=O)N(C)C[C@@H]2Oc3ccc(NS(=O)(=O)c4c(C)noc4C)cc3CC(=O)N([C@@H](C)CO)C[C@H]2C)cc1`, for which the cytotoxicity call is “inactive”.

Consider `CN1C(=O)c2cc(NC(=O)C3CCCC3)ccc2OC[C@H]2O[C@H](CC(=O)NCCc3ccncc3)CC[C@@H]21`, for which the cytotoxicity call was “inactive”.

With `C#CC1(O)CCC2C3CCC4=C(CCC(=O)C4)C3CCC21C` (stereo not given), the cytotoxicity call is “inactive”.

For the compound `C[C@H](CO)N1C[C@H](C)[C@@H](CN(C)Cc2ccccc2)OCc2ccccc2-c2c(n(C)c3ccccc23)C1=O`, the cytotoxicity call is “active”.
